Drawing on PubChem BioAssay (NCI), this text covers growth for 38 compounds.

Molecules are shown by their SMILES. Compounds without any hit were thinned out: in the full panel of roughly 83,000, 20% have a hit.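 Step 1: grow cells in 96-well plates. Step 2: add test compound at a single concentration. Step 3: incubate 48 h. Step 4: record percent growth.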 The source made the active and inactive calls. How the source made its calls: active means growth percent below 10; inactive means the rest.

For this assay, the system named is A498 renal. As to the kind of experiment: NCI-60 one-dose screen, 48 h (100 = growth as untreated, 0 = no growth, -100 = all killed). The note with it: 10 µM unless noted.
`Nc1nc(-c2cc3c(cc2Cl)NC(=O)/C3=C/c2ccc(Cl)cc2)cs1`: the growth was 74.8% (inactive).

Consider `Cc1cccc(Cc2cnc(NC(=O)CCc3ccc(C)o3)s2)c1`, for which the growth is -11.7% (active).

Take `CC(Cl)(CCl)CS(=O)(=O)c1ccc(Cl)cc1` (stereo not drawn): the growth was 77.2% (inactive).

On to `COc1ccc(Cl)cc1NC(=O)c1cc2c([nH]1)-c1nc(NC(=O)C(C)(C)C)sc1CC2`, for which the growth is 79.2% (inactive).

On to `CC(C)(c1ccc(OCC(O)CNCc2ccco2)cc1)c1ccc(OCC(O)CNCc2ccco2)cc1` (stereo not drawn), for which the growth is 68.9% (inactive).

With `O=C1CCC(c2c(O)cc(O)c3c(=O)c(O)c(-c4ccc(O)c(O)c4)oc23)N1` (stereo not drawn), the growth was 92.1% (inactive).

With `COc1ccc(Cn2cc3c(c2-c2cc(OC)c(OC)c(OC)c2)CCc2c(CO)noc2-3)cc1`, the growth was 18.2% (inactive).

Turning to `CC(=O)Cc1cccnc1`, the growth is 85.4% (inactive).

Regarding `CC(/C=C/C=C(\C)[C@H](O)[C@H](C)C(=O)O[C@H]1C[C@H](C)C=C2C=C[C@@]3(C)O[C@@H](O)CC(=O)[C@]3(C)[C@H]21)=C\C=C\C(=O)O`, the growth is -38.9% (active).

With `Nc1nc(-c2cc3c(cc2Cl)NC(=O)/C3=C/c2ccccc2)cs1`, the growth is 60% (inactive).

With `C=CC(=O)NC(=O)Nc1ccccc1Cl`, the growth is 109% (inactive).

Regarding `CCOC(=O)c1noc2c1CCc1c-2cn(Cc2ccc(OC)cc2)c1-c1cc(OC)c(OC)c(OC)c1`, the growth is 56.2% (inactive).

Consider `C=C1C(=O)O[C@H]2[C@H]1CC/C(COC(=O)OC/C1=C/CC[C@@]3(C)O[C@H]3[C@H]3OC(=O)[C@@H](CN(C)C)[C@@H]3CC1)=C\CC[C@@]1(C)O[C@@H]21`, for which the growth is 58.5% (inactive).

`CC1CCC(C(C)C)C(NN)C1` (stereo not drawn): the growth was 105% (inactive).

Consider `Cc1cc(SCc2ccc(Cl)cc2Cl)nc(SCc2ccc(Cl)cc2Cl)n1`, for which the growth was 98.7% (inactive).

Turning to `CCCC(C)(C)COC(=O)c1cccc(N)c1`, the growth was 88.6% (inactive).

Regarding `O=C1C(Cl)=C(Nc2cccc3cc4ccccc4nc23)C(=O)c2ccccc21`, the growth was 46.5% (inactive).

Regarding `CN(C)CCCOc1c(Br)cc(/C=C/C(=O)N(C)CCc2cc(Br)c(OCCCN(C)C)c(Br)c2)cc1Br`, the growth was 60.5% (inactive).

In the case of `Nc1nccc(=S)[nH]1`, the growth is 108% (inactive).

Consider `C=C1C(=O)O[C@H]2[C@H]1CC/C(COC(=O)CCCC(=O)OC/C1=C/CC[C@@]3(C)O[C@H]3[C@H]3OC(=O)C(=C)[C@@H]3CC1)=C\CC[C@@]1(C)O[C@@H]21`, for which the growth was 62.6% (inactive).

As for `O=C(NNC(=O)c1ccc([N+](=O)[O-])cc1)c1ccc([N+](=O)[O-])cc1`, the growth is 90.5% (inactive).

On to `COc1cc(C(=O)NNC(=O)c2ccccc2C(=O)O)cc(OC)c1OC`, for which the growth was 78.7% (inactive).

In the case of `O=S(c1ccccc1)c1ccc2nnnn2n1` (stereo not drawn), the growth is 86.6% (inactive).

`Cc1ncc(CO)c(C(=O)O)c1O`: the growth was 99.5% (inactive).

For `CCOC(=O)c1noc2c1CCc1cn(Cc3cc(OC)cc(OC)c3)cc1-2`, the growth is 107% (inactive).

Regarding `CCCCCC/C=N/Nc1ccc([N+](=O)[O-])cn1`, the growth was 103% (inactive).

Turning to `CC[C@@]1(O)C(=O)OCc2c1cc1n(c2=O)Cc2c-1nc1ccccc1c2/C=N/OC(C)(C)C`, the growth is -70.2% (active).

For `CC(=O)Oc1ccc(C(OC(C)=O)OC(C)=O)cc1`, the growth is 92.3% (inactive).

On to `C=C1C(=O)O[C@H]2[C@H]1CC/C(COC(=O)n1ccnc1C)=C\CC[C@@]1(C)O[C@@H]21`, for which the growth was 105% (inactive).

As for `C=C1C(=O)O[C@H]2[C@H]1CC/C(C(=O)NCCOCCOCC(=O)Nc1ccc(OC)c(C(N)=O)c1O)=C\CC[C@@]1(C)O[C@@H]21`, the growth was 105% (inactive).

For `Cc1cc(C)c(O)c(C(=O)CC(Br)C(=O)O)c1` (stereo not drawn), the growth was 117% (inactive).

Turning to `COc1ccc(-c2ccc(NC(=O)Nc3cccc(C(F)(F)F)c3)c(C)n2)cc1`, the growth was 52.1% (inactive).

As to `COc1ccc(Cn2cc(COc3ccc4c5ccnc(C)c5n(CCCc5ccccc5)c4c3)nn2)cc1`, the growth was 88.8% (inactive).

For the compound `O=S(=O)(O)c1ccc(F)cc1`, the growth was 101% (inactive).

In the case of `Cc1nccc2c3ccc(OCc4cn(Cc5ccc(Br)cc5)nn4)cc3n(CCCc3ccccc3)c12`, the growth is 91% (inactive).

As for `Cl[C@@H]1CCO[C@H](c2cc3ccccc3c3ccccc23)C1`, the growth was 77.2% (inactive).

For the compound `Nc1ncnc2c1c(C(F)(F)F)cn2[C@@H]1O[C@H](CO)[C@@H](O)[C@H]1O`, the growth was -43.2% (active).

With `C#C[C@@]1(O)[C@@H](CO)O[C@@H](n2cc(Br)c3c(Cl)ccnc32)[C@@H]1O`, the growth is -20% (active).
